Screen size: about 69,000 compounds; about 8,600 (12%) showed an effect of 50% or more. The list comes from a sample in which strong results are over-represented; it also holds similar structures and randomly drawn compounds.

The assay relates to Plasmodium berghei. The experiment in a line: Screen against P. berghei liver stage (PbLuc), transformed with Luciferase, at 10uM. The settings on record: tested at 10 uM. Format: functional, HepG2.
`Cc1cccc(OCCCNC(=O)Cn2ccc(C)cc2=O)c1`: the INHIBITION came to -12.9%.
Consider `O=C(CCC1CCCC1)NCCn1nc(C2CCNC2)c2nccnc21` (stereo not drawn), for which the INHIBITION worked out at 67.1%.
In the case of `N#Cc1cccc(CN2CCC3(CC2)CC(c2ccncc2)C(=O)N3)c1` (stereo not drawn), the INHIBITION was -1.26%.
With `Cc1cc(C)n(C2CCCN(C(=O)Cc3cn4ccsc4n3)C2)n1` (stereo not drawn), the INHIBITION came out at -15.52%.
With `CCn1cc(-n2cc3nc(N4CCN(C)CC4)[nH]cc-3c2=O)cn1`, the INHIBITION is listed as -5.53%.
Take `COCCC(=O)N1CCCC2(CCN(c3ccccc3)C2=O)C1` (stereo not drawn): the INHIBITION is -3.58%.
In the case of `Cc1ccc(-c2cn[nH]c2C2CCCN(c3cnccn3)C2)cc1` (stereo not drawn) it was 53.7%; in that of `COc1cccc(-c2n[nH]c3c2CN(C(=O)c2cc(C)n(C)n2)CC3)c1`, 36.6%.
Take `CSc1ccc(CN2C[C@@H]3CC[C@@](O)(c4ccc(C)cn4)[C@@H]3C2)cc1`: the INHIBITION turned out to be 75.3%.
`c1cc2c(cc1CN1CC[C@H]3CO[C@H](CN4CCCC4)[C@H]3C1)OCO2`: the INHIBITION turned out to be 10.5%.
Consider `Cc1c(C(=O)NCCCS(C)(=O)=O)cccc1-c1ccccn1`, for which the INHIBITION worked out at -12.1%.
In the case of `CCn1cc(NS(=O)(=O)c2ccc(Br)s2)c(C(=O)NCC(C)C)n1` it was -0.217%; in that of `CC(C)N(C)C(=O)C1CCN(Cc2cc3c(cc2O)CCC3)CC1`, 33.6%.
On to `Cc1ccc(S(=O)(=O)NC(=O)C2(c3ccc(F)cc3)CCC2)c(C)c1`, for which the INHIBITION came out at 20%.
`CC(C)(C)c1ncc(CNCC2CCCn3ccnc32)s1` (stereo not drawn): the INHIBITION is reported as -7.66%.
`CC(C)CCn1[nH]c(CNc2ccc(F)cc2)nc1=O`: the INHIBITION was determined as 15.1%.
In the case of `CN(C)C(=O)c1cnc2n1CCN(Cc1cccc(C#N)c1)C2`, the INHIBITION is recorded as 33.4%.
As for `COCC(=O)N1CC2=CC(C)(C)COc3ccc(OC)c(c32)C1`, the figure is 48%; as for `Cn1nc(C(=O)NN2CCOCC2)c(Cl)c1C(F)(F)F`, -23%.
As for `O=C(c1ccc(N2CCOCC2)cc1)N1CCCC(n2ccnc2)C1` (stereo not drawn), the figure is 41.415%; as for `O=C(N1CCOCC1)[C@@]12CCO[C@@H]1CCN(C1CCOCC1)C2`, 38.5%; as for `COCCN1C(=O)C[C@@H]2[C@H]1CCN2C(=O)c1ccc[nH]1`, -14.4%.
Take `CSCCc1c(-c2ccccc2)ncn1CCNc1cccnc1`: the INHIBITION worked out at 63.6%.
As for `Cn1cccc1C(=O)N1CCCC2(CCN(CCN3CCCC3)C2=O)C1` (stereo not drawn), the INHIBITION is listed as -14.9%.
With `Cc1ncsc1C(=O)NCc1cccs1`, the INHIBITION is recorded as 35.8%.
For `O=C(Cc1ccccc1Cl)NCCN1CCC(c2cccs2)CC1`, the INHIBITION amounted to 56.6%.
Turning to `CN1CCc2onc(CNc3ncccn3)c2C1`, the INHIBITION stood at 19.5%.
On to `COc1c(CNCc2nnc3n2CCCCC3)c(C)nn1C`, for which the INHIBITION is listed as 31.6%.
As to `COCCN(C)C[C@H]1C[C@@H](CO)CN(C(=O)c2ccn(C)c(=O)c2)C1`, the INHIBITION is reported as 35.5%.
As for `CNc1ccc(C(=O)N(C)Cc2ccc3ccccc3n2)cn1`, the INHIBITION is 69.7%.
In the case of `CC(=O)N1CCCC1c1nccnc1Nc1ncccn1` (stereo not drawn) it was -107%; in that of `CCC1=N[C@@]2(CC[C@@H]3CN(Cc4ccccc4F)C[C@@H]32)C(=O)N1CC`, 13.5%.
Take `Cc1cc(C)nc(NC2CCN(CCOC(C)C)CC2)n1`: the INHIBITION is recorded as 43.9%.
As to `O=C(Nc1cccc(OCc2cccc(F)c2)c1)C1COCCO1` (stereo not drawn), the INHIBITION is -47.4%.
For `CC1CCN(C(=O)Cn2nc(Br)nc2Br)CC1`, the INHIBITION is -12.7%.
As to `COCC(=O)N1CC(c2ccnc(Nc3cc(C(F)(F)F)ccn3)n2)C1`, the INHIBITION is -12.3%.
Take `Cc1ncc(CN2CCCC2)c2cc(C(=O)c3ccc(Br)cc3)oc12`: the INHIBITION was found to be 44.5%.
In the case of `CNC(=O)c1cc2c(s1)CCN(C(=O)CCC1CCCN(C)C1)C2` (stereo not drawn) it was 42.6%; in that of `Cc1ccc(-c2cccc(N3CCC(NC4CCOCC4)CC3)c2)cc1`, 39.3%.
Take `Cc1nc(CN2CCC3(C2)CN(Cc2ccco2)C3)cs1`: the INHIBITION was determined as 56.6%.
For `CCN(CC)S(=O)(=O)c1ccc(CNC(=O)N2CCCCCC2)cc1`, the INHIBITION was 54.3%.
In the case of `Cc1noc([C@H]2COC[C@H]3CN(C(=O)Cc4cccc(F)c4)C[C@H]32)n1` it was 38.5%.
Regarding `COCCn1cnc2ccc(NC(=O)c3c(C)noc3C)cc2c1=O`, the INHIBITION was determined as 35.7%.
As for `CCOc1ccc(N(CC(=O)c2ccccc2)C2=NCCCCC2)cc1`, the figure is 68.7%; as for `Nc1no[n+]([O-])c1C(=O)NCc1cccnc1`, 42.8%.
`O=C(Cc1ccccn1)N1CC[C@]2(C[C@@H](Oc3ncccc3F)CO2)C1`: the INHIBITION was 35.8%.
As for `Cc1cccc(CN2CCCC2c2cncc(Nc3nncs3)n2)c1` (stereo not drawn), the INHIBITION was 46.2%.
Take `COCCN(Cc1ccoc1)C(=O)c1ccccc1Cl`: the INHIBITION is reported as -33.2%.
Consider `O=C(O)c1ccn(COc2c(Cl)cccc2Cl)n1`, for which the INHIBITION is recorded as 0.207%.
As to `CCn1ncc2[nH]c(-c3cc4c(cc3OC)OCO4)nc21`, the INHIBITION was found to be -7.2%.
As for `O=C(N1CCCC1)N1CCOCC2(CCN(Cc3cccs3)C2)C1` (stereo not drawn), the figure is 66.8%; as for `CC(C(=O)N1CCCN(Cc2cnn(C)c2)CC1)n1ccnc1` (stereo not drawn), 48.1%; as for `COc1ccccc1CNC(=O)CS(=O)(=O)Cc1ccccc1`, 29.8%.

(Values after ChEMBL document CHEMBL4513216, “Probing the Open Global Health Chemical Diversity Library for Multistage-Active Starting Points for Next-Generation Antimalarials” (ACS Infect Dis, 2020).)
